Consider 12 molecules from PubChem BioAssay (Tox21).

SMILES strings stand for the structures. Records with an inconclusive call do not appear. Some structures have more than one record in an assay (separate samples or runs), and their calls can disagree. Calls of active or inactive are those of the source. Unless noted, calls come from the whole dose curve; as a rule, active = well fitted curve in the direction sought with a large enough effect in the repeat runs; inconclusive = weak or mixed curves; inactive = no such curve, though single readings can be large; an effect the other way counts as inactive or inconclusive.

The target of assay [1] is Luciferin 4-monooxygenase (Photinus pyralis) (UniProt P08659). Briefly: qHTS assay to identify small molecule inhibitors of firefly luciferase (AID 1224835). Note: nearly all actives have a fitted effect of over 25% in size. Note: potency is the fitted concentration of half-maximal effect. The essentials:
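Biochemical qHTS: compounds run as interplate titrations against purified firefly enzyme, with D-luciferin and ATP each at its KM concentration. Light output recorded by CCD imaging.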
(In general: In qHTS, concentration-response curves come from the screen itself.)

Assay [2] can be described thus: qHTS assay to identify small molecule antagonists of the estrogen related receptor signaling pathway with the pleiotropic PPARgamma coactivator (PGC) from Tox21 10K library - cell viability counter screen (AID 1224840; active = well fitted cell-killing curve with a large enough effect in the repeat runs, not every such curve was filed as active; note: nearly all actives have a fitted effect of over 40% in size; note: potency is the fitted concentration of half-maximal effect). The essentials:
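Viability counter screen, PGC/ERR cells: 17.5 h compound exposure at 37 C, CellTiter-Fluor fluorescence endpoint.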

Assay [3] can be described thus: qHTS assay to identify small molecule agonists of the estrogen related receptor signaling pathway with the pleiotropic PPARgamma coactivator (PGC) from Tox21 10K library (AID 1224842). Note: nearly all actives have a fitted effect of over 15% in size. Put shortly:
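PGC/ERR reporter cell line, 2,000 cells per well, incubated 6 h at 37 C before 23 nL compound in DMSO was added. After 18 h at 37 C, One-Glo luminescence read following 30 min at room temperature.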

The nature of assay [4]: qHTS assay to identify small molecule agonists of the hypoxia (HIF-1) signaling pathway - cell viability counter screen (AID 1224844; calls by dose curve; note: nearly all actives have a fitted effect of over 50% in size; note: potency is the fitted concentration of half-maximal effect). Put shortly: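 Same wells as the HIF-1 reporter screen; ME-180 cells carrying HRE-bla, 17 hr treatment at 37C; CellTiter-Glo luminescence read after 30 min at room temperature.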
In assay [5] the target is Nuclear receptor subfamily 1 group I member 3 (Homo sapiens) (UniProt Q14994). Briefly: qHTS assay to identify small molecule agonists of the constitutive androstane receptor (CAR) signaling pathway (AID 1224839). Note: nearly all actives have a fitted effect of over 15% in size. Note: potency is the fitted concentration of half-maximal effect. Put shortly: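 Double-stable HepG2 cells (hCAR, CYP2B6-2.2kb) seeded 4 h before compound addition. Exposure 24 h with 0.75 uM PK11195 final. Luciferase detected by ONE-Glo.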

The target of assay [6] is Thyrotropin receptor (Homo sapiens) (UniProt P16473). The experiment in a line: qHTS assay to identify small molecule agonists of the thyroid stimulating hormone receptor (TSHR) signaling pathway (AID 1224843; calls by dose curve; note: nearly all actives have a fitted effect of over 45% in size). The essentials: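 HEK293/TSHR, 800 cells/well; cpd 30 min RT; add cAMP-d2 + anti-cAMP-cryptate, 1 h RT; fluorescence read on plate reader. 15-pt titration, n=3.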

Assay [7] in a line: qHTS assay to identify small molecule agonists of the constitutive androstane receptor (CAR) signaling pathway - cell viability counter screen (AID 1224836). Note: nearly all actives have a fitted effect of over 45% in size. Note: potency is the fitted concentration of half-maximal effect. Put shortly: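 Using CellTiter-Fluor, viability of HepG2 cells harbouring hCAR and CYP2B6-2.2kb was measured following 23 h incubation with a 15-concentration compound series plus PK11195 (0.75 uM final).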
A short description of assay [8]: qHTS assay to identify small molecule antagonists of the constitutive androstane receptor (CAR) signaling pathway - cell viability counter screen (AID 1224837). Note: nearly all actives have a fitted effect of over 45% in size. Note: potency is the fitted concentration of half-maximal effect. Put shortly:
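In quantitative HTS format, compounds at 15 concentrations were applied to HepG2 cells double-transfected with hCAR and CYP2B6-2.2kb under 50 nM CITCO stimulation; live-cell protease activity was read after 23 hr via CellTiter-Fluor.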

Assay [9] concerns the target Nuclear receptor subfamily 1 group I member 3 (Homo sapiens) (UniProt Q14994). Briefly: qHTS assay to identify small molecule antagonists of the constitutive androstane receptor (CAR) signaling pathway (AID 1224838). Note: nearly all actives have a fitted effect of over 40% in size. Put shortly: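 CITCO-stimulated (50 nM final) HepG2 cells stably transfected with hCAR and CYP2B6-2.2kb luciferase were exposed to compounds at 15 concentrations for 24 h at 37 C/5% CO2. A luciferase reagent was added and luminescence recorded after 30 min.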

Assay [10] is described as follows: qHTS assay to identify small molecule antagonists of the estrogen related receptor signaling pathway with the pleiotropic PPARgamma coactivator (PGC) from Tox21 10K library (AID 1224841; call rule not given here; note: series mostly up to about 92 µM; actives are mostly falling curves and most rising ones were filed inactive; nearly all actives have a fitted effect of over 50% in size). Put shortly: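 In the PGC/ERR line, DMSO solutions of test chemicals are pin-delivered to 2,000 cells/well six hours after dispensing. Following eighteen hours' incubation, One-Glo reagent is added and luminescence recorded.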

Chain of Luciferin 4-monooxygenase (Photinus pyralis) (P08659 whole entry, looked up): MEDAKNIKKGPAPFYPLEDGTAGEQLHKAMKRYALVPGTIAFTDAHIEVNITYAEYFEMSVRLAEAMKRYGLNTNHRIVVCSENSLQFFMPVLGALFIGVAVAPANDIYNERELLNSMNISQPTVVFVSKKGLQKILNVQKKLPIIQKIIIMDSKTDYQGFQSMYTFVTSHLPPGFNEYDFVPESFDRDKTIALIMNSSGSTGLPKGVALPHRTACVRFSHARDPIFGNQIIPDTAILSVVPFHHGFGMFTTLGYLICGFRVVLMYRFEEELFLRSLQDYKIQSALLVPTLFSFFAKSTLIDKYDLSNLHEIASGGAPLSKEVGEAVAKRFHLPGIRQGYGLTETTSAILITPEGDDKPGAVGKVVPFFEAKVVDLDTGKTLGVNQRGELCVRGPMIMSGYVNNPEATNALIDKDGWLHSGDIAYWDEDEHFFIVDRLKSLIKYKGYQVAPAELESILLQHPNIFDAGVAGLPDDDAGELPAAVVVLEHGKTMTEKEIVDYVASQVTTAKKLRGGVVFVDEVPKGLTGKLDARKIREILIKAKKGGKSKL
Chain of Nuclear receptor subfamily 1 group I member 3 (Homo sapiens) (Q14994 whole entry, looked up): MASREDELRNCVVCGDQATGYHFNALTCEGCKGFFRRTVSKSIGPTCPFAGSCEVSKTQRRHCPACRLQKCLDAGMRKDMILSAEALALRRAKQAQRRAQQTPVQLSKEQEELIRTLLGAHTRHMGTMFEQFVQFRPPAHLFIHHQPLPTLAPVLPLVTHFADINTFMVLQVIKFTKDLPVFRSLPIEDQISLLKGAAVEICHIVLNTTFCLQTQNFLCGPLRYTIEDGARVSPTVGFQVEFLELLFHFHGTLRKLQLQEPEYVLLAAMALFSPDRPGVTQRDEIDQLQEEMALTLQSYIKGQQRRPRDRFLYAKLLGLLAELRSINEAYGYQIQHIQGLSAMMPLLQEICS
Chain of Thyrotropin receptor (Homo sapiens) (P16473 whole entry, looked up): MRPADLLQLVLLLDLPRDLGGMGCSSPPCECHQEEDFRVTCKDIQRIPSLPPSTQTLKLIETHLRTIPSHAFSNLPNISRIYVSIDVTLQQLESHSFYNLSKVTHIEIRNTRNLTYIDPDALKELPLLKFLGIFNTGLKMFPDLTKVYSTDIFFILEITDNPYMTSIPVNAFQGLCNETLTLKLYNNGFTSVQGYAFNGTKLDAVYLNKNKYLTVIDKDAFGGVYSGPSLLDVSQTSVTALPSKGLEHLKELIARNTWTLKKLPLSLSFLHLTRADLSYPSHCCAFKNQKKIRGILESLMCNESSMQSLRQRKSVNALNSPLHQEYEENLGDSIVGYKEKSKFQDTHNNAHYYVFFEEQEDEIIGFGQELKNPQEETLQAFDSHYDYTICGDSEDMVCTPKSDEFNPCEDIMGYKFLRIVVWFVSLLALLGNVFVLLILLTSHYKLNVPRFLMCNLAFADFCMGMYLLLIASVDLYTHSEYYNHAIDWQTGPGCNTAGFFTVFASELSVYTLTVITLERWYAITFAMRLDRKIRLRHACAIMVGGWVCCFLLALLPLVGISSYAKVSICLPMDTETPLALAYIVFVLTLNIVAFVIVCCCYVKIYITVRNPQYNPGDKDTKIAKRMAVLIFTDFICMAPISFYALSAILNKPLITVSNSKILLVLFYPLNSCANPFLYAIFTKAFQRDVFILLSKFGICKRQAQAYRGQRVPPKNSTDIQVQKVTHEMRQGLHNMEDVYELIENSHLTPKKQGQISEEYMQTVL

Regarding `O=C(Nc1ccc(Cl)c(Cl)c1)c1cc(Cl)cc(Cl)c1O`, the results for the Potency in assay [1], in assay [2] and in [4] were 3.99 µM (active), 4.33 µM (active) and 19.5 µM (active), respectively. Further, the Potency result in assay [3] is “inactive”.
For the molecule `COc1cc(C=C2CCC/C(=C\c3ccc(O)c(OC)c3)C2=O)ccc1O`, the Potency was 30.9 µM (active) in [1] and 15.1 µM (active) in assay [4]. Besides, the Potency entry in [5] and in assay [6] was “inactive” in each case.
With `Clc1ccccc1CN1CCc2sccc2C1`, the Potency entry in assay [7], in assay [8], in assay [2] and in assay [4] was “inactive” each time.
On to `CN(C)CCCN1c2ccccc2CCc2ccccc21`, for which, in [7], the Potency was 30.6 µM (active). In addition, the Potency entry in [8] was “inactive”.
`Nc1cc(Cl)c([N+](=O)[O-])cc1O`: the Potency result in assay [9], in assay [10], in assay [3] and in [6] was “inactive” throughout.
For the molecule `CN1[C@@H]2CC[C@H]1CC(OC(=O)C(CO)c1ccccc1)C2` (stereo partly specified), the Potency entry in assay [7], in assay [8], in assay [9] and in assay [2] was “inactive” in each case.
As for `c1cc2c3c(c1)ccc1cccc(c13)C2`, the Potency entry in [7], in assay [9], in assay [2], in assay [10] and in assay [3] was “inactive” each time.
`O=C1c2c(O)ccc(O)c2C(=O)c2c(NCCNCCO)ccc(NCCNCCO)c21`: the Potency in [7] is 3.76 µM (active); in assay [8], 4.22 µM (active).
For `C[n+]1c2cc(N)ccc2cc2ccc(N)cc21` (tested in a mixture with another compound), the Potency entry in [1] and in assay [4] was “inactive” each time.
`Cc1ccc(N)cc1O`: the Potency result in [7], in assay [8], in assay [9], in assay [2] and in assay [4] was “inactive” each time. The Potency in [5] is 27.3 µM (active).
For the molecule `Nc1ccc2cc3ccc(N)cc3nc2c1`, the Potency entry in assay [1] is “inactive”. In assay [4], the Potency is 24.5 µM (active) and inactive.
Turning to `CCCCCCCC/C=C\CCCCCCCC(=O)N(C)CC(=O)O`, the Potency result in assay [7], in assay [8], in assay [9], in assay [5], in [10] and in assay [3] was “inactive” in each case. Moreover, the Potency in assay [4] is 49 µM (active).
